Source: PubChem BioAssay (NCATS)
Records with an inconclusive call do not appear. Calls of active or inactive are those of the source. Unless noted, calls follow the shape of the dose curve; as a rule, active = well fitted curve in the direction sought with a large enough effect; inconclusive = small, poorly fitted or top-dose-only effect, or another doubt; inactive = no such curve, though single readings can be large; an effect the other way counts as inactive or inconclusive.

Tests used:
[1] = target: Estrogen receptor (Homo sapiens) (UniProt P03372); assay: qHTS assay for small molecule antagonists of estrogen receptor alpha signaling (AID 588513; active = well fitted curve in the direction sought with a large enough effect in the signal ratio, with a control signal flat, not every such curve was filed as active; the % refers to the signal ratio; also: % is scaled to controls: 0 for no effect and ±100 for the full control effect)
Estrogen receptor (Homo sapiens), sequence (P03372 whole entry, looked up): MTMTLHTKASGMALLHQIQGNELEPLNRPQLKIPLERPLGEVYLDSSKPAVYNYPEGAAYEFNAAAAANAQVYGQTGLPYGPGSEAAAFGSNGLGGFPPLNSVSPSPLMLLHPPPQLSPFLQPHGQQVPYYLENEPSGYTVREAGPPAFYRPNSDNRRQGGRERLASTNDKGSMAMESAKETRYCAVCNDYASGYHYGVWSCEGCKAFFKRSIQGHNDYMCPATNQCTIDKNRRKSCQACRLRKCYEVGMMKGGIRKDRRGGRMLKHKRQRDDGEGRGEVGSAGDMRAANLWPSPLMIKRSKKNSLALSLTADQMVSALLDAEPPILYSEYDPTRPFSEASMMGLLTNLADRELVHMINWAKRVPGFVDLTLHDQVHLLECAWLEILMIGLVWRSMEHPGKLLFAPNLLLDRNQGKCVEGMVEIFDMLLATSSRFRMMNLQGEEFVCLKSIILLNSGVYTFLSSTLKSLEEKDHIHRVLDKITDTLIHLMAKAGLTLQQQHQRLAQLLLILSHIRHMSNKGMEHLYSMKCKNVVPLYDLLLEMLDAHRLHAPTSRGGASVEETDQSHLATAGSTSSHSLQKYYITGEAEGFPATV
Procedure, shortened: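 ER-alpha-UAS-bla GripTite HEK 293 cells in medium with 2% charcoal/dextran-treated FBS were preincubated 4 h at 37 C, dosed with compound (1:2 titration), stimulated with 0.5nM 17-beta-estradiol for 18 h, then read by CCF4 beta-lactamase fluorescence.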

[2] = target: Estrogen receptor (Homo sapiens) (UniProt P03372); assay: qHTS assay for small molecule agonists of estrogen receptor alpha signaling (AID 588514; calls by dose curve;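 also: 0% = vehicle only and 100% = reference agonist; nearly all actives have a fitted effect of over 70% in size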)
Procedure, shortened: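 Efficacy is expressed against 20 nM 17-beta-estradiol (100%) and DMSO basal (0%); EC50 from Hill equation. Assay: beta-lactamase reporter in ER-alpha-UAS-bla HEK 293 cells, 18 h compound incubation, CCF4 detection.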

[3] = target: Glucocorticoid receptor (Homo sapiens) (UniProt P04150); assay: qHTS assay for small molecule antagonists of glucocorticoid receptor signaling (AID 588533; active = well fitted inhibition curve with a large enough effect in the signal ratio, with a control signal flat, not every such curve was filed as active; the % refers to the signal ratio;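 also: cells stimulated with 2 nM dexamethasone as agonist; % is scaled to controls: 0 for no effect and ±100 for the full control effect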)
Glucocorticoid receptor (Homo sapiens), sequence (P04150 whole entry, looked up): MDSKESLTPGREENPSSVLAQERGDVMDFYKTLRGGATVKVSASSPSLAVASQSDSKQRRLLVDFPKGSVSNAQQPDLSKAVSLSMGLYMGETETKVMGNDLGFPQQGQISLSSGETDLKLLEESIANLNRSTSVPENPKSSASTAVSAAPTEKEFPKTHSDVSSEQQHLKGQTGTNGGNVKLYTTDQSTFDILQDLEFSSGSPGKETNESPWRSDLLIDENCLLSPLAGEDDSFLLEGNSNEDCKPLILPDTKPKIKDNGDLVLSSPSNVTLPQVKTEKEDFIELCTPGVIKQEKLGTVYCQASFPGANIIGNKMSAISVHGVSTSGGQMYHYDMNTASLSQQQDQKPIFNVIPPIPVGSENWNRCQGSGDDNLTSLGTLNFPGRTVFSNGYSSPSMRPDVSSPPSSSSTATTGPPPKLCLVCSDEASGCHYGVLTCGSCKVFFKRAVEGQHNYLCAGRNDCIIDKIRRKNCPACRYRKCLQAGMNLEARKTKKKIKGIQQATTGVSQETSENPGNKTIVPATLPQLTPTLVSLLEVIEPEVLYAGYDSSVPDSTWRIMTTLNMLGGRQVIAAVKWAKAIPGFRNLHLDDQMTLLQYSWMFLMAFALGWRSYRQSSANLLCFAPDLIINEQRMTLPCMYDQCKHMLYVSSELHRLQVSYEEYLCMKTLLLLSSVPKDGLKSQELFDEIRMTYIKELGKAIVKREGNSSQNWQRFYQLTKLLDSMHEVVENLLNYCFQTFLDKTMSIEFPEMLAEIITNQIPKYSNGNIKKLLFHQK
Procedure, shortened: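 Antagonist-mode qHTS: compound titrations added to GRE-bla HeLa cells, then dexamethasone 2 nM final; 18 h, 37 C. CCF4 FRET fluorescence normalized to dexamethasone and DMSO; IC50 from Hill fit.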

[4] = qHTS assay for small molecule antagonists of peroxisome proliferator-activated receptor delta signaling (AID 588535; active = well fitted inhibition curve with a large enough effect in the signal ratio, with a control signal flat, not every such curve was filed as active; the % refers to the signal ratio;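 as to max response: cells co-treated with a PPAR-delta agonist as stimulator during compound exposure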); details: HEK293T PPARd-UAS-bla, beta-lactamase FRET ratio, 18 h; 460 nm channel
Procedure, shortened: (§1)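 Titrations were run on PPAR-delta-UAS-bla HEK293T cells in charcoal/dextran-stripped serum, incubated 18 h at 37 C. CCF4 fluorescence (460/530 nm) after 2 h RT; Hill equation yields IC50 and maximal response.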

[5] = target: Peroxisome proliferator-activated receptor delta (Homo sapiens) (UniProt Q03181); assay: as above
Peroxisome proliferator-activated receptor delta (Homo sapiens), sequence (Q03181 whole entry, looked up): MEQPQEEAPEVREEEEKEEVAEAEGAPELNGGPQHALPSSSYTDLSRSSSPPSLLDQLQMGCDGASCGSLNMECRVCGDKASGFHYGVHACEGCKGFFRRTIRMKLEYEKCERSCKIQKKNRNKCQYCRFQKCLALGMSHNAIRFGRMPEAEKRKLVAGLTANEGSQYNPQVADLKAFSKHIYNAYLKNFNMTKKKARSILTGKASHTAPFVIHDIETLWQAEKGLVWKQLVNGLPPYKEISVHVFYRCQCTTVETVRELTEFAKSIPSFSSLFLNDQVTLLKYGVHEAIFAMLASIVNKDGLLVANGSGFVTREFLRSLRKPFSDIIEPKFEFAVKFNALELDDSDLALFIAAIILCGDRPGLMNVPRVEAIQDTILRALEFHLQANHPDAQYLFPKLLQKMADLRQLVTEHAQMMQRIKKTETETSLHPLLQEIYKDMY
Procedure, shortened: as §1

[6] = target: Peroxisome proliferator-activated receptor gamma (Homo sapiens) (UniProt P37231); assay: qHTS assay for small molecule agonists of peroxisome proliferator-activated receptor gamma signaling (AID 588536; active = well fitted curve in the direction sought with a large enough effect in the signal ratio, with a control signal flat, not every such curve was filed as active; the % refers to the signal ratio;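 also: 0% = DMSO basal wells and 100% = rosiglitazone at 2 µM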)
Peroxisome proliferator-activated receptor gamma (Homo sapiens), sequence (P37231 whole entry, looked up): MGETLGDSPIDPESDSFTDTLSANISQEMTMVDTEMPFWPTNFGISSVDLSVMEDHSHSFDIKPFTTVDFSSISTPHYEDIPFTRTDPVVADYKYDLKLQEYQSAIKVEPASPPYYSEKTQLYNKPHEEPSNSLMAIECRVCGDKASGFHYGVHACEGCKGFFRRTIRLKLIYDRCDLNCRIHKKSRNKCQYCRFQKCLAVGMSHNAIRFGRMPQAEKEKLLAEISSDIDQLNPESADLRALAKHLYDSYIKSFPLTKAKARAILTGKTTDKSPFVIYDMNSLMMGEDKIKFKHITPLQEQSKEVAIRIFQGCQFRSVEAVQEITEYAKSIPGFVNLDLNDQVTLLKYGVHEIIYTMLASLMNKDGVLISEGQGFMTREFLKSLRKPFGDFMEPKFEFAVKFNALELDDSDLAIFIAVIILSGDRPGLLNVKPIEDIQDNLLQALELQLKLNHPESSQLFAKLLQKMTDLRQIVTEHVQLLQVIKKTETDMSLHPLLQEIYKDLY
Procedure, shortened: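 Compound treatment: 16 h, 37 C, HEK293 GeneBLAzer cells. Detection: CCF4, 2 h RT. Values: Hill-fit EC50, efficacy as % of 2 uM rosiglitazone.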

[7] = qHTS assay for small molecule agonists of retinoid X receptor alpha signaling (AID 588544; calls by dose curve;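 as to activation: 0% = DMSO basal wells and 100% = reference agonist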); details: HEK293T RXRa-UAS-bla, beta-lactamase reporter, 18 h; 530 nm emission
[8] = target: Retinoic acid receptor RXR-alpha (Homo sapiens) (UniProt P19793); assay: as above
Retinoic acid receptor RXR-alpha (Homo sapiens), sequence (P19793 whole entry, looked up): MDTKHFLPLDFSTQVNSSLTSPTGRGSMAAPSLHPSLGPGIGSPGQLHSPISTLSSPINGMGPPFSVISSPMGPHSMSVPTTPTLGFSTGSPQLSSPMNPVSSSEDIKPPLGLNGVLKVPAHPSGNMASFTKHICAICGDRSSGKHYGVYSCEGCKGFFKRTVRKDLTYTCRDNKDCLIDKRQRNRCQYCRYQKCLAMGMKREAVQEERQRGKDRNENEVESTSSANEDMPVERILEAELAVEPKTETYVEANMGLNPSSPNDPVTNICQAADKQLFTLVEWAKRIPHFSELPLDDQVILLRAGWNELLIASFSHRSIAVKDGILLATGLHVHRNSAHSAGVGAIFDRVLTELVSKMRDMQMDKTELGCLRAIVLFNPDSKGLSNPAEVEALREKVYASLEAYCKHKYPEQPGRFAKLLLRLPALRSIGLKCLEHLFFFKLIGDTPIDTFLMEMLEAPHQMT

[9] = target: Thyroid hormone receptor beta (Homo sapiens) (UniProt P10828); assay: qHTS assay for small molecule agonists of thyroid hormone receptor beta signaling (AID 588545; calls by dose curve)
Thyroid hormone receptor beta (Homo sapiens), sequence (P10828 whole entry, looked up): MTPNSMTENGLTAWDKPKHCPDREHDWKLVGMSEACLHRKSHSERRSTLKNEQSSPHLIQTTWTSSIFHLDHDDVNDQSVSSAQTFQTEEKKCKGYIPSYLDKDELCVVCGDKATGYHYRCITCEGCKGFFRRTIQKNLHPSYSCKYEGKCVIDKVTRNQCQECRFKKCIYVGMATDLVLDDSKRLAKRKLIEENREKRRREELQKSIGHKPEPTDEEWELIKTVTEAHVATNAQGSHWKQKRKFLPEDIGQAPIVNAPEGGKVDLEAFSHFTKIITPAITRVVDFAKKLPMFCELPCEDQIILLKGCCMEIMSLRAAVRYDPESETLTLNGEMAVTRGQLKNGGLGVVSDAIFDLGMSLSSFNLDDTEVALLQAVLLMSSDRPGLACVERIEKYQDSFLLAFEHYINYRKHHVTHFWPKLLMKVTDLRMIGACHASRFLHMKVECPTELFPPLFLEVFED
Procedure, shortened: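 Agonist activity was read as beta-lactamase CCF4 fluorescence (405 ex, 460/530 em), scaled between DMSO (0%) and 10 nM T3 (100%), then Hill-fitted for EC50 and efficacy. HEK 293 TR-UAS-bla cells in 2% charcoal/dextran FBS medium were exposed 18 h at 37 C.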

[10] = qHTS assay for small molecule antagonists of retinoid X receptor alpha signaling (AID 588546; active = well fitted inhibition curve with a large enough effect in the signal ratio, with a control signal flat, not every such curve was filed as active; the % refers to the signal ratio;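 also: cells stimulated with 9-cis-retinoic acid as agonist; % is scaled to controls: 0 for no effect and ±100 for the full control effect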); details: HEK293T RXRa-UAS-bla, beta-lactamase ratio, antagonist mode; measured here: W530 green channel, cytotoxicity proxy
Procedure, shortened: (§2)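 Beta-lactamase reporter inhibition, read as CCF4 fluorescence ratio (ex 405, em 460/530 nm) after 2 h at RT. HEK293T UAS-bla cells, 2500/well, were stimulated with 9-cis-RA at 500 or 100 nM final alongside test compound for 18 h at 37 C.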

[11] = target: Retinoic acid receptor RXR-alpha (Homo sapiens) (UniProt P19793); assay: as above; details: HEK293T RXRa-UAS-bla, beta-lactamase ratio, antagonist mode
Procedure, shortened: as §2

[12] = qHTS assay for small molecule activators of the nuclear factor-kappa B (NF-kB) signaling pathway (AID 651749; active = well fitted activation curve with a large enough effect in the signal ratio; the % refers to the signal ratio; also: series mostly up to about 77 µM; % of control where 0% means no effect); details: NF-kB-bla ME-180 cells, beta-lactamase FRET ratio, 16 h; activation: stronger effect = higher value
Procedure, shortened: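 Activation measured after 16 hr compound treatment at 37C, 5% CO2, of 2,000 ME-180 cells/well stably expressing an NF-kB response element–driven beta-lactamase reporter, via FRET-disruption fluorescence.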

[13] = qHTS assay for environmental chemicals that activate the Aryl hydrocarbon Receptor (AhR) signaling pathway (AID 651777); details: 1A2-DRE human hepatoma cells, luciferase, 24 h; activation: stronger effect = higher value; also: % of control where 0% means no effect; nearly all actives have a fitted effect of over 15% in size
Procedure, shortened: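 Luminescence (One-Glo, 30 min, room temperature) reports AhR-driven luciferase in stably transfected human hepatoma cells bearing DRE and CYP1A2 promoter. Cells (1,200/well) were treated with compound for 24 hr at 37 C in qHTS format.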

[14] = target: Peroxisome proliferator-activated receptor alpha (Homo sapiens) (UniProt Q07869); assay: qHTS assay for small molecule agonists of the peroxisome proliferator-activated receptor alpha (PPARalpha) signaling pathway (AID 651778); details: PathHunter PPARalpha complementation, chemiluminescence, 6 h; max response: stronger effect = higher value; also: % of control where 0% means no effect
Peroxisome proliferator-activated receptor alpha (Homo sapiens), sequence (Q07869 whole entry, looked up): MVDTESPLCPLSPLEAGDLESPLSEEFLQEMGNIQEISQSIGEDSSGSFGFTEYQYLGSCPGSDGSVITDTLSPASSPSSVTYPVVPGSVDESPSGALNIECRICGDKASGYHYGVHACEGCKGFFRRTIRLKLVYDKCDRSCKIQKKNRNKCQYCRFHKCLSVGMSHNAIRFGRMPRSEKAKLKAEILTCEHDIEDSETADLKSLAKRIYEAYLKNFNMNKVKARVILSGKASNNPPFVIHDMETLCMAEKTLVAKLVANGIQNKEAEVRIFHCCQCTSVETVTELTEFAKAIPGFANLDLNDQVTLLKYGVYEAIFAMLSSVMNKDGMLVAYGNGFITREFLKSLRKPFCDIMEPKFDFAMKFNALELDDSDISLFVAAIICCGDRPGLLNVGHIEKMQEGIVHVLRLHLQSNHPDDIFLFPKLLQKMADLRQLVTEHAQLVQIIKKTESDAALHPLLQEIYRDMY
Procedure, shortened: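 Chemiluminescence from complemented enzyme reported PPARalpha activation in cells after 6 hr of compound treatment at 37 C. The detection reagent was incubated for 60 min at room temperature, and compounds were scored as agonists.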

[15] = qHTS assay for small molecule agonists of the antioxidant response element (ARE) signaling pathway measured by Nrf2-dependant transcriptional activity (AID 720636; active = well fitted curve in the direction sought with a large enough effect in the repeat runs; an effect the other way counts as inactive or inconclusive; also: % of control where 0% means no effect)
Procedure, shortened: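 Nrf2-dependent transcription read as ONE-Glo luciferase signal from ARE-luc HepG2 reporter cells after 16 hr compound treatment at 37 C, 5% CO2, in assay medium with 1% dialyzed FBS.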

[16] = qHTS assay for small molecule agonists of the antioxidant response element (ARE) signaling pathway measured by Nrf2-dependant transcriptional activity - cell viability counter screen (AID 720653; active = well fitted curve in the direction sought with a large enough effect in the repeat runs; an effect the other way counts as inactive or inconclusive; also: % is scaled to controls: 0 for no effect and ±100 for the full control effect); details: ARE-bla HepG2 viability, CellTiter-Glo ATP luminescence, 16 h; max response: stronger effect = lower value
Procedure, shortened: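 Cytotoxicity counter screen: intracellular ATP quantified by CellTiter-Glo luminescence in the same ARE-bla HepG2 plates, after 16 h compound exposure and a 2 h beta-lactamase substrate step.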

[17] = qHTS assay for cell viability of HEK293 cells (AID 743288); details: ATP luminescence (CellTiter-Glo), 18 h; max response: stronger effect = lower value; also: % is scaled to controls: 0 for no effect and ±100 for the full control effect; nearly all actives have a fitted effect of over 50% in size
Procedure, shortened: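 After 18 h compound exposure at 37 C, parental HEK293 cells (2,000/well) are lysed with CellTiter-Glo and luminescence is read following 30 min at room temperature.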

[18] = qHTS assay for cell viability of the p53RE-bla HCT-116 cell line (AID 743292); also: % is scaled to controls: 0 for no effect and ±100 for the full control effect; nearly all actives have a fitted effect of over 55% in size
Procedure, shortened: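 ATP-based luminescent viability (CellTiter-Glo, 30 min RT) after 16 h compound treatment at 37 C of p53RE-bla HCT-116 cells, seeded at 4,000 cells/well and rested 5 h before dosing.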

[19] = target: Nuclear receptor subfamily 1 group I member 2 (Rattus norvegicus) (UniProt Q9R1A7); assay: qHTS assay for small molecule activators of the rat pregnane X receptor (rPXR) signaling pathway (AID 651751; call rule not given here; also: 0% is about no effect); details: rPXR reporter cells, luciferase (One-Glo), 24 h
Nuclear receptor subfamily 1 group I member 2 (Rattus norvegicus), sequence (Q9R1A7 whole entry, looked up): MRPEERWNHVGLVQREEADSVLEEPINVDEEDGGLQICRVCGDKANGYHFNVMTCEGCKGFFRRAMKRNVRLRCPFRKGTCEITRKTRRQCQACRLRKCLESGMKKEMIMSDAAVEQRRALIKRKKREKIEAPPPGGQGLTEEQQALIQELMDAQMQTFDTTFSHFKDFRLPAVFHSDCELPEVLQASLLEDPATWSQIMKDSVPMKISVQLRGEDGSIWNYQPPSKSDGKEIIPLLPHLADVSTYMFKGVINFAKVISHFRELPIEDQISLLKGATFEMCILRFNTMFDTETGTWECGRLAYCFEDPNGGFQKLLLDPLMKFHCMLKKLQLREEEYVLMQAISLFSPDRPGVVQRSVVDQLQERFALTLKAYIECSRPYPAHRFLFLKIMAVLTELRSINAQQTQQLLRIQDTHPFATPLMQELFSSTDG

[20] = qHTS assay for small molecule activators of the human pregnane X receptor (PXR) signaling pathway (AID 720659; call rule not given here; also: 0% is about no effect)

CCCCCCCCCCCCCCN
inactive: Potency [1] | Potency [2] | Potency [3] | Potency [5] | outcome [6] | Potency [8] | Potency [9] | max response [11] -5.01% | activation [12] -1.74% | activation [13] -0.123% | max response [14] -1.81% | Potency [15] | max response [16] 4.41% | max response [17] -3.28% | Potency [18] | max response [19] 1.71% | outcome [20]
-19.1%: max response [7]
-5.44%: max response [10]
-7.23%: max response [4]

COC(=O)c1cccc(C(=O)OC)c1
-11.8%: max response [7]
-2.46%: max response [4]
-14.8%: max response [10]
inactive: Potency [1] | Potency [2] | Potency [5] | outcome [6] | Potency [8] | Potency [9] | max response [11] -0.335% | activation [13] 1.87% | max response [14] 0.364% | Potency [15] | max response [16] -6.37% | max response [17] -8.05% | Potency [18] | max response [19] 2.45%

COC(=O)c1cccc(C)c1S(=O)(=O)NC(=O)Nc1nc(OCC(F)(F)F)nc(N(C)C)n1
78.8%: max response [4]
-7.48%: max response [10]
inactive: Potency [1] | Potency [2] | Potency [3] | Potency [5] | outcome [6] | Potency [9] | max response [11] -20.9% | activation [12] 0.0138% | activation [13] 2.46% | max response [14] -1.42% | Potency [15] | max response [16] -9.65% | max response [17] -5.64% | Potency [18] | max response [19] -6.52% | outcome [20]

CNc1nc(=O)n(C2CCCCC2)c(=O)n1C
8.32%: max response [4]
-10.4%: max response [10]
-10.1%: max response [7]
inactive: Potency [1] | Potency [2] | Potency [3] | Potency [5] | Potency [8] | Potency [9] | max response [11] 4.07% | activation [12] -1.72% | activation [13] 2.39% | max response [14] -0.955% | Potency [15] | max response [16] 3.71% | max response [17] -6.85% | Potency [18] | max response [19] -0.0446% | outcome [20]

CCCCCCCC[Si](Cl)(Cl)Cl
inactive: Potency [1] | Potency [2] | Potency [3] | Potency [5] | outcome [6] | Potency [8] | Potency [9] | max response [11] -13.9% | activation [12] -3.66% | activation [13] 3.53% | max response [14] -0.623% | Potency [15] | max response [16] -9.8% | max response [17] -3.47% | Potency [18] | max response [19] 0.644% | outcome [20]
-7.78%: max response [7]
-3.5%: max response [10]
-4.76%: max response [4]

CC1(C)CC(NCCCCCCNC2CC(C)(C)NC(C)(C)C2)CC(C)(C)N1
-10.1%: max response [10]
-2.83%: max response [7]
inactive: Potency [1] | Potency [2] | Potency [3] | outcome [6] | Potency [8] | Potency [9] | max response [11] 2.64% | activation [12] -3.22% | activation [13] 0.472% | max response [14] -0.876% | Potency [15] | max response [16] -7.27% | max response [17] -6.6% | Potency [18] | max response [19] 1.41% | outcome [20]

C[Si](Cl)(Cl)[Si](C)(Cl)Cl
-10.7%: max response [10]
-10.2%: max response [7]
-5.47%: max response [4]
inactive: Potency [1] | Potency [2] | Potency [3] | Potency [5] | outcome [6] | Potency [8] | Potency [9] | max response [11] -4.71% | activation [12] -1.71% | activation [13] 0.351% | max response [14] -2.05% | Potency [15] | max response [17] -7.2% | Potency [18] | max response [19] 6.3% | outcome [20]

O=C(O)c1ccc2c(c1)C(=O)OC2=O
-2.35%: max response [10]
inactive: Potency [1] | Potency [2] | Potency [3] | outcome [6] | Potency [8] | Potency [9] | activation [12] 0.891% | activation [13] 1.29% | max response [14] -0.399% | Potency [15] | max response [16] -5.37% | max response [17] -7.11% | Potency [18] | max response [19] 0.711%
-9.87%: max response [7]

O=C(c1ccc(Cl)cc1)c1ccc(Cl)cc1
inactive: Potency [1] | Potency [2] | Potency [5] | outcome [6] | Potency [8] | Potency [9] | max response [11] 7.91% | activation [12] 1.57% | activation [13] -0.153% | max response [14] -1.26% | Potency [15] | max response [16] -5.32% | max response [17] -7.2% | Potency [18] | max response [19] 0.85% | outcome [20]
-11.4%: max response [10]
24.6%: max response [4]
6.29%: max response [7]

COC(=O)c1c(Cl)nn(C)c1S(=O)(=O)NC(=O)Nc1nc(OC)cc(OC)n1
-1.74%: max response [10]
-24.6%: max response [4]
inactive: Potency [1] | Potency [2] | Potency [3] | Potency [5] | outcome [6] | Potency [8] | Potency [9] | max response [11] -14.3% | activation [12] -2.65% | activation [13] -1.75% | max response [14] 0.0687% | Potency [15] | max response [16] -2.6% | max response [17] -3.18% | max response [19] 1.48% | outcome [20]
-3.44%: max response [7]

C[Si](Cl)(Cl)c1ccccc1
inactive: Potency [1] | Potency [2] | Potency [3] | Potency [5] | outcome [6] | Potency [8] | Potency [9] | max response [11] -4.88% | activation [12] 0.494% | activation [13] 0.0847% | max response [14] -2.64% | Potency [15] | max response [16] -14.9% | max response [17] -2.42% | Potency [18] | max response [19] -3.28% | outcome [20]
-2.11%: max response [10]
44.2%: max response [4]
-17.5%: max response [7]
